Screens deposited in PubChem BioAssay by National Center for Advancing Translational Sciences (NCATS).
This excerpt belongs to a sample that is enriched for hits.
Marburg entry inh = inhibitors of Marburg virus binding or cell entry. AID 540276. Potency, µM (doses to about 37.8 µM), inactives show at the highest dose activity change, negative = inhibition, most hits filed as inhibitors. Marburg virus pseudotyped entry inhibition, cell reporter. actives 1.8% (n = 300,000); calls by dose curve; tested in HEK293 cells; note: potency is the fitted concentration of half-maximal effect; % is set by controls: 0 for no effect and ±100 for the full control effect
AMA1-RON2 inh = AMA1-RON2 (P. falciparum) interaction inhibition. AlphaScreen AMA1-biotinylated RON2 peptide binding. Potency, µM (series often up to 58.2 µM), without a hit: at the top dose activity change, negative = inhibition, hits mostly inhibitors. actives 0.2% (n = 360,000). AID 720542; active = well fitted inhibition curve with a large enough effect; inconclusive = small, poorly fitted or top-dose-only effect; inactive = no such curve, though single readings can be large or run the other way;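 note: potency is the fitted concentration of half-maximal effect; 0% = vehicle wells and -100% = peptide control; nearly all actives have a fitted effect of over 45% in size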
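AMA1 (3D7) with his tag at 25 nM final met compounds first, then biotinylated RON2 peptide at 25 nM; detection used donor plus acceptor beads, 10 µg/mL apiece, read by AlphaScreen after 30 min at room temperature.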
LASV entry inh = inhibitors of Lassa virus binding or cell entry; actives 1.2% (n = 300,000); Potency, µM (top dose mostly 37.9 µM), for inactives: at the top dose activity change, negative = inhibition, usual class: inhibitors; Lassa virus pseudotype entry inhibition, cell reporter; calls by dose curve; tested in HEK293 cells; note: potency is the fitted concentration of half-maximal effect; % is set by controls: 0 for no effect and ±100 for the full control effect; nearly all actives have a fitted effect of over 50% in size
Cycloheximide cs = counter-screen hit for Shiga toxin inhibitors, cycloheximide; cell reporter, cycloheximide protein synthesis inhibition counterscreen; max response, %; actives 12% (n = 300,000); in the data active = max response mostly above about 13%, no sharp cut-off; inactive = mostly below about 14%; note: read at 38.3 µM for the half of the compounds with a filed dose; 0% is about no effect
Shiga toxin inh = inhibitors of Shiga toxin in Vero cells | Vero cells, Shiga toxin protein synthesis inhibition reporter | actives 9.2% (n = 290,000) | inhibition, % at 38.7 µM; in the data active = inhibition mostly above about 28%, no sharp cut-off; inactive = mostly below about 43%; note: 0% is about no effect
Starred values were filed as active, the others as inactive; i = inactive; ? = inconclusive; nt = no result shown; + = active, no number; ! = repeats disagree; [ ] = another dose, or the depositor's remark.

SMILES	Marburg entry inh	AMA1-RON2 inh	LASV entry inh	Cycloheximide cs	Shiga toxin inh
CCc1ccc(O)c(-c2cc(C(=O)Nc3cccnc3)[nH]n2)c1	nt	104.0%	nt	28.0*	93.3*
C/C(=N\NC(=O)c1cccnc1)c1ccccc1	?	12.2%	26.1%	13.1*	5.1
Cc1ccccc1C(=O)NC(CC(C)C)C(=O)OCc1cc(=O)n2cc(Br)ccc2n1 (stereo unspecified)	?	-6.6%	27.6%	28.0*	36.1*
CC(=O)c1cccc(Nc2ccc(-c3ccccc3F)nn2)c1	?	16.4%	-22.2%	37.7*	93.6*
O=C(N/N=C/c1c(Cl)cccc1Cl)c1n[nH]c2c1CCCC2	-42.9%	20.8%	?	93.7*	132.2*
O=C(O/N=C\c1ccc(N2CCCCC2)c([N+](=O)[O-])c1)c1ccc(Cl)cc1Cl	-17.7%	?	1.7%	-2.8	-7.1
O=C(Nc1ccncc1)c1cc(C2CCCCN2C(=O)CCCc2ccccc2)on1 (stereo unspecified)	nt	5.2%	nt	nt	nt
O=C(/C=C/c1cccc(Cl)c1)c1nc2ccccc2[nH]1	?	62.1%	?	14.2*	36.0
CN(C)CCNc1nc(Oc2ccccc2)c2sccc2n1	nt	0.7%	nt	nt	nt
CC(C)CO/N=C1\C[C@@H](O)[C@@H](O)[C@@H]2[C@@H]3C(=O)N(c4cccc(Oc5ccccc5)c4)C(=O)[C@@H]3CC[C@@H]12	-1.1%[14.2 µM]	nt	nt	nt	nt
O=C(N/N=C/c1cccc(O)c1)c1ccc(-n2cnnn2)cc1	?	11.8%	19.1%	nt	nt
COCCN(C(=O)c1ccccc1F)c1nnc(-c2ccc(OC)cc2)s1	nt	2.8%	nt	32.1*	45.9*
Cc1cc(C(F)F)n2nc(C(=O)Nc3c(F)cc(F)cc3Br)nc2n1	12.7%[46.1 µM]	-3.7%	13.8%	-2.7	-5.9
Cc1ccc2c(c1)c1c(c(=O)n(-c3ccccc3)c(=O)n1CC(=O)c1ccc(F)cc1)n2C	nt	nt	0.7%[46.1 µM]	nt	nt
Nc1ccc(C(=O)N/N=C/c2cn(Cc3ccccc3F)c3ccccc23)cc1	-15.3%[46.1 µM]	58.4%	?	18.9*	32.6*
COc1cccc(CNC(=O)[C@@H]2CCCN2C(=O)[C@H]2CCCCN2C(=O)c2cccc(Cl)c2)c1	nt	-0.3%	nt	nt	nt
COc1ccc(CCNC(=O)COC(=O)CSc2ccc(C(N)=O)cc2[N+](=O)[O-])cc1OC	nt	2.1%	nt	nt	nt
Fc1ccc(-n2cc(-c3ccccc3)c3c(=S)nc[nH]c32)cc1	?	43.2%	5.01µM*	-2.1	-2.5
Cc1cc(C(=O)N/N=C/c2ccncc2)c2ccccc2n1	-23.2%[46.1 µM]	137.1%	-10.0%	-2.1	-4.3
Cc1ccc(NC(=O)CSc2nnnn2C)cc1S(=O)(=O)N1CCCCC1	nt	51.9%	nt	nt	nt
CCN(c1cccc(C)c1)S(=O)(=O)c1nnc(NC(=O)c2cccs2)s1	nt	nt	10µM*	nt	nt
O=C(N/N=C/c1cccc(O)c1)N/N=C/c1cccc(O)c1	?	-0.8%	?	28.2*	55.1*
CC1CCN(C(=O)CNC(=O)c2ccc(Cl)cc2Cl)CC1	0.0%	4.5%	0.0%	27.2*	49.7*
Cc1ccc(N=Nc2ccc(O)cc2)c(Br)c1	?	-27.8%	10µM*	43.8*	49.0*
COc1cccc(N2CC(NC(=O)c3cccs3)CC2=O)c1 (stereo unspecified)	nt	nt	-6.6%[46.1 µM]	nt	nt
SMILES	Marburg entry inh	AMA1-RON2 inh	LASV entry inh	Cycloheximide cs	Shiga toxin inh
O=[N+]([O-])c1ccc2ccn(C3OCC(O)C(O)C3O)c2c1 (stereo unspecified)	8.7%[46.1 µM]	12.5%	?	-1.6	-7.1
O=C(CCn1c(=O)oc2ccc(Cl)cc21)NCCCN1CCOCC1	nt	7.1%	nt	-4.8	4.4
COc1ccc(-c2csc(C)n2)cc1Br	?	23.2%	5.0%[46.1 µM]	35.2*	74.5*
COCc1cc(CN(C)C(=O)c2oc3c(F)cccc3c2C)[nH]n1	0.7%[46.1 µM]	-8.7%	10.0%[46.1 µM]	23.7*	13.1
CCC1=NN(C(=O)c2ccc(Br)cc2)C(O)(c2ccc(C)cc2)C1 (stereo unspecified)	?	22.0%	-0.4%	32.8*	31.9*
Cn1ccc(C(=O)NC(=S)Nc2ccc([N+](=O)[O-])cc2O)n1	nt	-4.2%	nt	27.8*	34.0
COc1ccc(CNC(=O)C(c2ccc(C)cc2)N(Cc2cccs2)C(=O)c2ccc3c(c2)OCCO3)cc1 (stereo unspecified)	11.6µM*	12.6%	?	3.3	-10.2
Cc1cccc(NC(=O)Cc2cccs2)n1	?	-7.0%	25.6%	32.5*	68.8*
Cc1cccc(CCNC(=O)c2sc3nc4n(c(=O)c3c2C)CCCC4)c1	nt	nt	5.6%[46.1 µM]	nt	nt
CC(=O)c1c(C)[nH]c(C(=O)COC(=O)C2CC2)c1C	18.3%[46.1 µM]	10.7%	5.2%	17.5	34.0
CC(C)(C)C(=O)Nc1sc(-c2ccccc2)cc1C(=O)O	?	-1.5%	?	41.3*	111.9*
COc1ccc(CC(=O)c2ccc(OC)c(OC)c2)cc1	-7.1%	-2.7%	-0.4%	23.2*	130.0
COc1ccc(CN(CC(O)COCc2ccccc2)S(=O)(=O)c2ccccc2Br)cc1OC (stereo unspecified)	nt	-2.2%	nt	nt	nt
Cc1ccc2nc(-c3cccc(Br)c3)c(Cc3cccc(Cl)c3)n2c1	nt	-13.1%	nt	nt	nt
O=[N+]([O-])c1ccc(N/N=C\c2cccnc2)nc1	-8.2%	-5.5%	17.0%	5.9	7.5
CCOC(=O)C(CC)Sc1ncnc2sc3c(c12)CCCC3 (stereo unspecified)	-6.0%[46.1 µM]	nt	-1.8%[46.1 µM]	nt	nt
NNCc1cccc(O)c1	5.2%	-4.6%	nt	34.6*	102.1*
CC(=N)c1c(O)c2ccccc2oc1=O	nt	4.6%	nt	25.6*	53.1*
CCN1CCN(C(=O)c2ccc3c(c2)N(Cc2ccccc2F)C(=O)c2ccccc2S3=O)CC1 (stereo unspecified)	11.8%[46.1 µM]	nt	1.2%[46.1 µM]	nt	nt
Cc1cc(C(=O)CSc2nnc(N)s2)c(C)n1Cc1ccco1	?	-2.2%	3.8%	39.1*	56.8*
CC(=O)Nc1cccc(Oc2ncnc3scc(-c4ccc(C(C)C)cc4)c23)c1	2.82µM*	-5.2%	2.51µM*	-1.8	12.8
COc1ccc(-c2cc(C3CCN(c4cc(Cl)nc(N)n4)CC3)[nH]n2)cc1	9.2µM*	-3.6%	?	-2.3	-11.9
Cc1cccc(C)c1NC(=O)C(c1ccc(Cl)cc1Cl)N1CCCCC1 (stereo unspecified)	11.5%	0.0%	10.2%	-1.8	-11.4
Cc1nc(CS(=O)(=O)c2ccccc2)cc(Sc2ccc(Cl)cc2Cl)n1	?	4.5%	-0.1%	16.9*	68.3*
Cn1c(N/N=C\c2cccc(O)c2)cc(=O)n(C)c1=O	-7.5%	-2.2%[2.32 µM]	-2.3%	19.2*	24.4*
SMILES	Marburg entry inh	AMA1-RON2 inh	LASV entry inh	Cycloheximide cs	Shiga toxin inh
Cc1ccc(C(=O)NC(=S)Nc2ccc3c(c2)OCCO3)c(C)c1	7.2%	-20.8%	-13.3%	33.2*	71.0*
COC(=O)c1cc(/C=C/c2ccccc2)on1	-1.6%	8.0%	6.7%	11.0	-16.5
Cc1ccc(Cl)cc1NC(=O)c1ccc(NC(=O)N2CCSc3ncccc32)cc1	nt	nt	-19.4%[46.1 µM]	nt	nt
CC(CN1CCOCC1)OC(=O)c1ccccc1Cl (stereo unspecified)	?	-10.5%	20.7%	10.1*	9.1
CC1(C(=O)NS(=O)(=O)c2ccccc2Cl)CCN1C(=O)COc1ccc(Cl)cc1 (stereo unspecified)	nt	8.6%	nt	nt	nt
C=CCc1ccc(OC(=O)c2ccccc2)c(OC)c1	nt	63.1%	nt	24.2*	21.8
CC(C)C(c1nnnn1C(C)(C)C)N1CCC(Cc2ccccc2)CC1 (stereo unspecified)	?	-7.4%	?	-5.1	-9.1
